# Assay results reported in PubChem BioAssay (Tox21).
# Values joined by “and” are separate entries in the source; they are usually repeats but may differ in a detail not shown here. Equal entries are not always repeated. Records with an inconclusive call do not appear. Where a call stands in place of a potency, no number is given. Some structures have more than one record in an assay (separate samples or runs), and their calls can disagree. Active and inactive are the calls of the source. Unless noted, the call rests on the fitted dose curve; in most records, active means well fitted curve in the direction sought with a large enough effect in the repeat runs; inconclusive means weak or mixed curves; inactive means no such curve, though single readings can be large; an effect the other way counts as inactive or inconclusive.
# Columns and labels:
# [1] = qHTS assay to identify aromatase inhibitors - cell viability counter screen (AID 743084);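 further: cells stimulated with testosterone during compound exposure; nearly all actives have a fitted effect of over 55% in size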; further: potency means the concentration at half of the fitted maximal effect
# [2] = target: Aryl hydrocarbon receptor (Homo sapiens) (UniProt P35869); experiment: qHTS assay to identify small molecule that activate the aryl hydrocarbon receptor (AhR) signaling pathway (AID 743085); further: nearly all actives have a fitted effect of over 15% in size; further: potency means the concentration at half of the fitted maximal effect;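 on activation: HG2L7.5c1 human HepG2 liver cells with stably integrated DRE-driven firefly reporter; series mostly up to about 70 µM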
# How it was run: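 Stably transfected human liver carcinoma cells (HG2L7.5c1; 20 DRE-firefly luciferase) were incubated 5 h, dosed, and kept 24 h at 37C. Agonism was scored from increased luciferase luminescence.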
# [3] = qHTS assay to identify small molecule that activate the aryl hydrocarbon receptor (AhR) signaling pathway - cell viability counter screen (AID 743086); further: nearly all actives have a fitted effect of over 45% in size; further: potency means the concentration at half of the fitted maximal effect
# How it was run: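 Cytotoxicity counter screen: CellTiter-Fluor signal (30 min, 37 C) in 4000 HepG2 cells/well carrying the DRE-luciferase reporter, following 24 h compound exposure at 37 C.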
# [4] = qHTS assay to identify small molecule antagonists of the peroxisome proliferator-activated receptor gamma (PPARg) signaling pathway - cell viability counter screen (AID 743194); details: Potency: co-treated with 50 nM rosiglitazone unless noted; further: nearly all actives have a fitted effect of over 55% in size; further: potency means the concentration at half of the fitted maximal effect
# How it was run: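 Viability was measured as CellTiter-Glo luminescence in GeneBLAzer PPARg UAS-bla HEK293H cells. These cells had been exposed 17 h at 37 C to compounds together with rosiglitazone at 50 nM final, with the beta-lactamase readout taken in the same wells.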
# [5] = qHTS assay for small molecule agonists of the antioxidant response element (ARE) signaling pathway (AID 743202; active means well fitted activation curve with a large enough effect in the signal ratio in the repeat runs, not every such curve was filed as active; the % refers to the signal ratio; further: potency means the concentration at half of the fitted maximal effect)
# How it was run: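 Beta-lactamase reporter activity, read as fluorescence intensity, reflects ARE/Nrf2 pathway induction in HepG2 cells after 16 h compound exposure at 37 C; substrate loading was 2 h at room temperature.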
# [6] = qHTS assay for small molecule agonists of the antioxidant response element (ARE) signaling pathway - cell viability counter screen (AID 743203; calls by dose curve; further: nearly all actives have a fitted effect of over 55% in size; further: potency means the concentration at half of the fitted maximal effect)
# How it was run: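 Measured in the same wells as the beta-lactamase ARE reporter, this read-out is CellTiter-Glo luminescence from HepG2 ARE-bla cells given compounds for 16 hrs.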
# [7] = qHTS assay for small molecule activators of the heat shock response signaling pathway - cell viability counter screen (AID 743209); further: nearly all actives have a fitted effect of over 50% in size; further: potency means the concentration at half of the fitted maximal effect
# How it was run: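 Same-well multiplex: after 2.5 h room-temperature incubation with LiveBLAzer B/G substrate and fluorescence reading, CellTiter-Glo reagent was added to HSE-bla HeLa cells that had received compound for 5 h at 37 C; luminescence read after 30 min.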
# [8] = qHTS assay for small molecule activators of the heat shock response signaling pathway (AID 743210; active means well fitted activation curve with a large enough effect in the signal ratio in the repeat runs, with a control signal flat, not every such curve was filed as active; the % refers to the signal ratio;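 further: HeLa cells with beta-lactamase reporter driven by heat shock elements; series mostly up to about 63 µM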)
# How it was run: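 Fluorescence from a cleaved B/G FRET substrate (2.5 h, room temp) reports HSE-driven beta-lactamase in HeLa cells treated 5 h at 37 C with DMSO-dissolved compounds.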
# [9] = qHTS assay to identify small molecule agonists of the peroxisome proliferator-activated receptor delta (PPARd) signaling pathway - cell viability counter screen (AID 743211); further: nearly all actives have a fitted effect of over 55% in size; further: potency means the concentration at half of the fitted maximal effect
# How it was run: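 In the same wells used for beta-lactamase reporter measurement, cytotoxicity is scored by CellTiter-Glo. HEK293H PPARd-bla cells receive compound for 17 h at 37C following a 5 h settling period.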
# [10] = target: Peroxisome proliferator-activated receptor delta (Homo sapiens) (UniProt Q03181); experiment: qHTS assay to identify small molecule agonists of the peroxisome proliferator-activated receptor delta (PPARd) signaling pathway (AID 743212; calls by dose curve;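 further: HEK293H cells with PPARd UAS beta-lactamase reporter GeneBLAzer system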)
# How it was run: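 Steps: seed PPARd-bla HEK293H cells; incubate 5 h, 37 C, 5% CO2; add compounds in DMSO; incubate, 37 C; add LiveBLAzer B/G FRET substrate; hold 2 h at room temperature; measure fluorescence.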
# [11] = target: Bile acid receptor (Homo sapiens) (UniProt Q96RI1); experiment: qHTS assay to identify small molecule antagonists of the farnesoid-X-receptor (FXR) signaling pathway (AID 743217; active means well fitted inhibition curve with a large enough effect in the signal ratio in the repeat runs, not every such curve was filed as active; the % refers to the signal ratio)
# How it was run: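 FRET fluorescence after 2 h room-temperature LiveBLAzer loading gives the readout. Prior step: FXR-bla HEK 293T cells, seeded and incubated 5 h, received test compounds plus 50 uM final CDCA for 16 h at 37 °C.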
# [12] = qHTS assay to identify small molecule agonists of the farnesoid-X-receptor (FXR) signaling pathway - cell viability counter screen (AID 743218); further: nearly all actives have a fitted effect of over 45% in size; further: potency means the concentration at half of the fitted maximal effect
# How it was run: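 Readout: CellTiter-Glo luminescence, 30 min RT, multiplexed after the FXR-bla FRET reading. HEK 293T FXR-UAS-bla cells received compound 5 h post-plating and were incubated 16 h at 37 C.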
# [13] = target: Bile acid receptor (Homo sapiens) (UniProt Q96RI1); experiment: qHTS assay to identify small molecule agonists of the farnesoid-X-receptor (FXR) signaling pathway (AID 743220; active means well fitted activation curve with a large enough effect in the signal ratio in the repeat runs, not every such curve was filed as active; the % refers to the signal ratio)
# How it was run: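 FXR-UAS-bla HEK 293T cells carrying a UAS-driven beta-lactamase reporter were plated for 5 h at 37C/5% CO2, then exposed to DMSO-dissolved Tox21 10K compounds for 16 h at 37C. A LiveBLAzer B/G FRET substrate was loaded for 2 h at room temperature before fluorescence reading.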
# [14] = qHTS assay to identify small molecule antagonists of the farnesoid-X-receptor (FXR) signaling pathway - cell viability counter screen (AID 743221; active means well fitted cell-killing curve with a large enough effect in the repeat runs, not every such curve was filed as active; further: nearly all actives have a fitted effect of over 50% in size; further: potency means the concentration at half of the fitted maximal effect)
# How it was run: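 Here viability was scored by luminescence after CellTiter-Glo addition to wells already read for beta-lactamase. Prior treatment: compound plus CDCA (50 uM final), 16 h, 37 C, HEK 293T FXR-bla cells.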
# [15] = target: Peroxisome proliferator-activated receptor gamma (Homo sapiens) (UniProt P37231); experiment: qHTS assay to identify small molecule agonists of the peroxisome proliferator-activated receptor gamma (PPARg) signaling pathway (AID 743094; active means well fitted activation curve with a large enough effect in the signal ratio in the repeat runs, not every such curve was filed as active; the % refers to the signal ratio)
# How it was run: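 Cell-based bla reporter, HEK293H background, PPARg-driven UAS. Pre-incubation 5 h, 37C, 5% CO2. Compound 17 h, 37C. Substrate 1 h RT; fluorescence.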
# [16] = target: Peroxisome proliferator-activated receptor gamma (Homo sapiens) (UniProt P37231); experiment: qHTS assay to identify small molecule antagonists of the peroxisome proliferator-activated receptor gamma (PPARg) signaling pathway (AID 743191; calls by dose curve; further: series mostly up to about 63 µM; nearly all actives have a fitted effect of over 30% in size)
# How it was run: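 Beta-lactamase reporter under UAS control in HEK293H PPARg-bla cells; compound treatment 17 h at 37C. Read-out: fluorescence intensity after 1 h room-temperature incubation with LiveBLAzer B/G FRET substrate.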
# [17] = target: Peroxisome proliferator-activated receptor delta (Homo sapiens) (UniProt Q03181); experiment: qHTS assay to identify small molecule antagonists of the peroxisome proliferator-activated receptor delta (PPARd) signaling pathway (AID 743215; active means well fitted inhibition curve with a large enough effect in the signal ratio in the repeat runs, not every such curve was filed as active; the % refers to the signal ratio;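 further: cells stimulated with agonist L165041 at 300 nM final during compound exposure; series mostly up to about 62 µM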)
# How it was run: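 Fluorescence from cleaved LiveBLAzer B/G FRET substrate (2 h, room temperature) reports PPARd-driven beta-lactamase in HEK293H UAS-bla cells. Cells had been treated 17 h at 37 C with compound plus 300 nM final L165041.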
# [18] = target: Vitamin D3 receptor (Homo sapiens) (UniProt P11473); experiment: qHTS assay to identify small molecule agonists of the vitamin D receptor (VDR) signaling pathway (AID 743222; calls by dose curve)
# How it was run: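 Following 4 h attachment at 37C, VDR-bla cells (2,000 per well) received DMSO-dissolved compounds or controls. After 16 h incubation, LiveBLAzer B/G FRET substrate was added and fluorescence read 2 h later at room temperature.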
# [19] = qHTS assay to identify small molecule antagonists of the peroxisome proliferator-activated receptor delta (PPARd) signaling pathway - cell viability counter screen (AID 743213); further: nearly all actives have a fitted effect of over 50% in size
# How it was run: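 PPARd-bla HEK293H cells were treated with compounds plus agonist L165041 (300 nM final) for 17 h at 37 C. Viability was then read in the same wells by CellTiter-Glo luminescence after 30 min at room temperature.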
# [20] = target: Vitamin D3 receptor (Homo sapiens) (UniProt P11473); experiment: qHTS assay to identify small molecule antagonists of the vitamin D receptor (VDR) signaling pathway (AID 743223; active means well fitted inhibition curve with a large enough effect in the signal ratio in the repeat runs, not every such curve was filed as active; the % refers to the signal ratio)
# How it was run: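 Inhibition of agonist-driven VDR signalling is scored in VDR-bla cells: 3 nM final 1alpha,25-dihydroxyvitamin D3 plus compound, 16 h at 37C, then beta-lactamase detection by FRET substrate fluorescence after 2 h.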
# Vitamin D3 receptor (Homo sapiens), sequence (P11473 whole entry, looked up): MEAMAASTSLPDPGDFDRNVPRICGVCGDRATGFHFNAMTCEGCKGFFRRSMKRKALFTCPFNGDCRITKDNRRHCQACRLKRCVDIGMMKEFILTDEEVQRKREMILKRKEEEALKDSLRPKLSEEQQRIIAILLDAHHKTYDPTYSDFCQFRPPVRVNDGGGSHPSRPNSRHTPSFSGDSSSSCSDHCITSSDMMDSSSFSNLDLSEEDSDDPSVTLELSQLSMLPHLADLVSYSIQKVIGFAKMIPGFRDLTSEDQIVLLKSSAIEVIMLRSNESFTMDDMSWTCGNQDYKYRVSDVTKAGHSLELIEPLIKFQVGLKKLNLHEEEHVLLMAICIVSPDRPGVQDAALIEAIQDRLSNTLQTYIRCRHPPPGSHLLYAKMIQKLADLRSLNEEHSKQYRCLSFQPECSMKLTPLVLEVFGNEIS
# Bile acid receptor (Homo sapiens), sequence (Q96RI1 whole entry, looked up): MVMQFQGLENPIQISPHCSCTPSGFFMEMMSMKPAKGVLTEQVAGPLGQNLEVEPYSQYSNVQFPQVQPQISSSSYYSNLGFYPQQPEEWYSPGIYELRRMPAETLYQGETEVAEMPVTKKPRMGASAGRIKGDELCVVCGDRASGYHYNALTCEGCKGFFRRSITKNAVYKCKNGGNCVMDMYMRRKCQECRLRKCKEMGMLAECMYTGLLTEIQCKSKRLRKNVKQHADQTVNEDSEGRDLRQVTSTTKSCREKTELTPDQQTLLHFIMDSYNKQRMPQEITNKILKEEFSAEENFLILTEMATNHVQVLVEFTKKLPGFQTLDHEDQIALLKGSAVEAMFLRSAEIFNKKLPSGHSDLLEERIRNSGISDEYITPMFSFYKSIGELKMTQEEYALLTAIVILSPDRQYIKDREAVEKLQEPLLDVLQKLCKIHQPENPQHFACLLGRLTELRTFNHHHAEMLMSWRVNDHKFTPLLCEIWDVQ
# Peroxisome proliferator-activated receptor gamma (Homo sapiens), sequence (P37231 whole entry, looked up): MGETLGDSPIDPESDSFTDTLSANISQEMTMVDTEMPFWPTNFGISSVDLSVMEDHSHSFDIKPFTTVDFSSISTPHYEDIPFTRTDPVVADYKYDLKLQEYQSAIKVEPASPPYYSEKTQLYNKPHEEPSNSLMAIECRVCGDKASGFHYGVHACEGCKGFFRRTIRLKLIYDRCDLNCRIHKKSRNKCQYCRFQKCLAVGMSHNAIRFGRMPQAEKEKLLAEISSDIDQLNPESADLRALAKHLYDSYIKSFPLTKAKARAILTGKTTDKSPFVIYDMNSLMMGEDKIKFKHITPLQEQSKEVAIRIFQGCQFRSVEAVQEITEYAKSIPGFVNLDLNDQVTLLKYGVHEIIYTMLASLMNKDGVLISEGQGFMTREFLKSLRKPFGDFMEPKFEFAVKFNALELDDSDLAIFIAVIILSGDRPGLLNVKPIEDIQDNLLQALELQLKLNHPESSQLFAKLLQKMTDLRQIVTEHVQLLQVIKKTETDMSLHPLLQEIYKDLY
# Aryl hydrocarbon receptor (Homo sapiens), sequence (P35869 whole entry, looked up): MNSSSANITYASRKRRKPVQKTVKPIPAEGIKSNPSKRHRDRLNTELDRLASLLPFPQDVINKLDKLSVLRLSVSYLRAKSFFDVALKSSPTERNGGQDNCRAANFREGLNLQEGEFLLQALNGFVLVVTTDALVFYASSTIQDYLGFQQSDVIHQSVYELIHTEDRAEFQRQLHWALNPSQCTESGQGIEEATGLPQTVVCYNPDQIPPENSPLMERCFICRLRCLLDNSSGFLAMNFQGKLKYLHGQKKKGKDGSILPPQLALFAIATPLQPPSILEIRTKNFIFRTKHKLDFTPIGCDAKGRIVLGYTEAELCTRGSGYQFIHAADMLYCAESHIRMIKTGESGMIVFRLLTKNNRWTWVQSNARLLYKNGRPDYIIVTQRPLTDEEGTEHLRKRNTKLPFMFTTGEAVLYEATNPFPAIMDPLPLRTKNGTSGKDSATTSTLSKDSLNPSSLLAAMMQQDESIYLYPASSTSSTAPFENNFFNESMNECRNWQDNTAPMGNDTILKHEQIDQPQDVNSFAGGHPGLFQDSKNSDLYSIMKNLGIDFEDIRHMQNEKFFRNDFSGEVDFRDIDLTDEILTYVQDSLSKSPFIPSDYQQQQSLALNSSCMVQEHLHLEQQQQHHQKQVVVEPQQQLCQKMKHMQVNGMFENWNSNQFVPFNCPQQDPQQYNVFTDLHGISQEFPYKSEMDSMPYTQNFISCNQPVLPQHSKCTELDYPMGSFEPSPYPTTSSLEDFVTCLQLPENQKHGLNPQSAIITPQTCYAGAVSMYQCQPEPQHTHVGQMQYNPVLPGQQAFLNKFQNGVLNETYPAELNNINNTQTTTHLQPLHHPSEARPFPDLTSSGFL
# Peroxisome proliferator-activated receptor delta (Homo sapiens), sequence (Q03181 whole entry, looked up): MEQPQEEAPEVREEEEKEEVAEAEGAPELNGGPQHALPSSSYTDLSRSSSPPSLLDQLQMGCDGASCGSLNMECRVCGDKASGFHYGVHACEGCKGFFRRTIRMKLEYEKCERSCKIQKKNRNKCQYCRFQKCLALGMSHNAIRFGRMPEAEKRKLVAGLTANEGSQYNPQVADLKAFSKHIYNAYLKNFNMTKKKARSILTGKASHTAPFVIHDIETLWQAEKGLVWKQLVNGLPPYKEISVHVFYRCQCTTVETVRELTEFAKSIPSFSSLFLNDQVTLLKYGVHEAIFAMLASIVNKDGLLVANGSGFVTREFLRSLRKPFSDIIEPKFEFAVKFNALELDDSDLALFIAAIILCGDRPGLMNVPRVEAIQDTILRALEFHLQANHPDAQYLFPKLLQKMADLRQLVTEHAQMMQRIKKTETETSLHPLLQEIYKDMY
Compound,Potency [1],Potency [2],Potency [3],Potency [4],Potency [5],Potency [6],Potency [7],outcome [8],Potency [9],outcome [10],Potency [11],Potency [12],outcome [13],Potency [14],outcome [15],Potency [16],outcome [17],outcome [18],Potency [19],Potency [20]
CCCCCCCCCCCCCC[P+](CCCCCC)(CCCCCC)CCCCCC,24.4 µM (active) and 12.3 µM (active),inactive,61.4 µM (active) and 54.9 µM (active) and inactive,24.7 µM (active) and 7.82 µM (active) and 2.45 µM (active),inactive,24.4 µM (active) and 15.5 µM (active) and inactive,6.19 µM (active) and 7.82 µM (active),inactive,7.8 µM (active) and 2.47 µM (active) and 61.6 nM (active),inactive,inactive,13.9 µM (active) and 24.7 µM (active) and inactive,inactive,22 µM (active) and 15.6 µM (active) and inactive,,,,,,
CCCCCCCCCCn1cc[n+](C)c1,24.6 µM (active) and inactive,inactive,inactive,22.1 µM [setting not given] (active) and 24.6 µM [setting not given] (active) and 4.89 µM [setting not given] (active),2.19 µM (active) and 4.85 µM (active) and 2.16 µM (active),inactive,39.3 µM (active),inactive,4.41 µM (active) and 24.6 µM (active) and 35.6 µM (active),,,55.5 µM (active) and inactive,,inactive,inactive,inactive,,,,
COP(=O)(OC)C(O)C(Cl)(Cl)Cl (stereo not drawn),inactive,inactive,inactive,inactive,,inactive,inactive,inactive,inactive,inactive,,inactive,inactive,inactive,inactive,,inactive,inactive,,
OCCOc1ccccc1,inactive,inactive,inactive,inactive,inactive,inactive,inactive,inactive,inactive,inactive,inactive,inactive,inactive,inactive,inactive,inactive,inactive,inactive,inactive,inactive
Oc1ccccc1-c1ccccc1,inactive,inactive and 24.9 µM (active),inactive,inactive,55.8 µM (active),inactive,inactive,,inactive,inactive,,inactive,,inactive,inactive,inactive,inactive,inactive,inactive,inactive
CCn1cc[n+](C)c1C,inactive,inactive,inactive,inactive,,inactive,inactive,inactive,inactive,,,inactive,,inactive,inactive,inactive,,inactive,,inactive
Nc1ccc(-c2ccc(N)cc2)cc1,inactive,9.58 µM (active) and inactive and 61.1 µM (active),inactive,inactive,inactive,inactive,inactive,inactive,inactive,,,inactive,,inactive,inactive,inactive,,inactive,,inactive
